The supplement of paper PMC10849652
The full data set covers some 8,800 targets. This sample favours those with a hit. About 0.5% of all pairs of compound and target were hits.

Experiments:
Assay in all cases: log2 fold change, soluble protein after heating vs DMSO (PISA); higher = thermal stabilisation; K562 lysate, 10 uM; active = over 0.2 and 3.5 SD of the protein, either way, in both replicates (recomputed)
ibrutinib = compound: C=CC(=O)N1CCC[C@@H](n2nc(-c3ccc(Oc4ccccc4)cc3)c3c(N)ncnc32)C1 [ibrutinib]
Procedure, shortened: (§1)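 K562 pellets were dounce-homogenised in PBS pH 7.4 containing 1 mM MgCl2, and the crude extract, at 1 mg/mL protein, was exposed to 10 μM compound for 30 min. Aliquots were heated for 3 min across 48°C-58°C, pooled, brought to 0.5% NP-40 at 4°C and spun at 21,000xg for 90 min, with the supernatant taken as soluble protein. TMTpro 16plex LC-MS/MS with equalised channel sums quantified that protein. Values are log-two fold changes in thermal stability relative to solvent controls, taken from duplicates.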

[1] = compound: CC(=O)c1cnc2ccc(-c3cc(Cl)c(O)c(Cl)c3)nc2c1N[C@H]1CC[C@H](CN(C)C)CC1
Procedure, shortened: as §1

ralimetinib = compound: CC(C)(C)Cn1c(N)nc2ccc(-c3[nH]c(C(C)(C)C)nc3-c3ccc(F)cc3)nc21 [ralimetinib]
Procedure, shortened: as §1

[2] = compound: CC(C)(O)CC(=O)NCCn1ccc2ncnc(Nc3ccc(Oc4cccc(C(F)(F)F)c4)c(Cl)c3)c21
Procedure, shortened: as §1

[3] = compound: CC(C)C1=C2N=C(C=C(N2N=C1)NCC3=CC=CC=C3)NCCCCCCN
Procedure, shortened: as §1

[4] = compound: CC1=C(C(CC(=O)N1)C2=CC=C(C=C2)C(F)(F)F)C(=O)NC3=C(C=C4C(=C3)C=NN4)F
Procedure, shortened: as §1

[5] = compound: CC1=C(C2=C(C=C1)C(=O)C3=CC=CC=C3N2CCCN)C
Procedure, shortened: as §1

[6] = compound: CC1=C(C=C(C=C1)NC(=O)C2=CC(=CC=C2)C(C)(C)C#N)NC3=CC4=C(C=C3)N=CN(C4=O)C
Procedure, shortened: as §1

[7] = compound: CC1=C(C=C(C=C1)NC(=O)C2=CC(=CC=C2)N(C)C)NC(=O)C3=CC=C(C=C3)O
Procedure, shortened: as §1

[8] = compound: CC1=CC=C(C=C1)SC2=C3C=C(SC3=CN=C2)C(=O)N
Procedure, shortened: as §1

Measured: log2 fold change

CASP7 isoform 3 (UniProt P55210)
inactive: ibrutinib 0 | [1] 0.125 | ralimetinib -0.118 | [2] -0.012 | [3] -0.123 | [4] -0.029 | [5] -0.161 | [6] 0.043 | [7] -0.124 | [8] -0.052

CDC42EP4 (UniProt Q9H3Q1)
inactive: ibrutinib 0.07 | [1] -0.014 | ralimetinib 0.034 | [2] -0.006 | [3] 0.01 | [4] 0.024 | [5] 0.026 | [6] 0.155 | [7] -0.018 | [8] -0.035

CCNB1 (UniProt P14635)
active: [1] 0.503
inactive: ibrutinib -0.01 | ralimetinib 0.009 | [2] -0.045 | [3] -0.012 | [4] -0.005 | [5] 0.003 | [6] 0.044 | [7] -0.002 | [8] 0

CASP9 (UniProt P55211)
inactive: ibrutinib -0.039 | [1] -0.06 | ralimetinib 0.04 | [2] -0.06 | [3] -0.017 | [4] 0.01 | [5] -0.003 | [6] -0.01 | [7] 0.011 | [8] -0.012

CCNH (UniProt P51946)
inactive: ibrutinib 0.018 | [1] -0.149 | ralimetinib -0.001 | [2] -0.064 | [3] -0.058 | [4] -0.044 | [5] -0.025 | [6] -0.044 | [7] 0.018 | [8] -0.016

BOLA2 (UniProt Q9H3K6)
inactive: ibrutinib -0.01 | [1] 0.02 | ralimetinib -0.025 | [2] 0.008 | [3] -0.025 | [4] -0.059 | [5] 0.038 | [6] -0.029 | [7] -0.022 | [8] 0.039

CALB2 (UniProt P22676)
inactive: ibrutinib 0.085 | [1] 0.016 | ralimetinib 0 | [2] -0.083 | [3] -0.093 | [4] -0.025 | [5] -0.116 | [6] 0.028 | [7] -0.039 | [8] -0.014

CCDC25 (UniProt Q86WR0)
inactive: ibrutinib 0.023 | [1] -0.006 | ralimetinib -0.018 | [2] -0.013 | [3] 0.017 | [4] -0.042 | [5] -0.022 | [6] 0.03 | [7] -0.002 | [8] 0

CCDC22 (UniProt O60826)
inactive: ibrutinib 0.006 | [1] 0.033 | ralimetinib -0.005 | [2] -0.045 | [3] -0.009 | [4] 0.005 | [5] 0.001 | [6] -0.01 | [7] 0.025 | [8] -0.027

C18orf25 (UniProt Q96B23)
inactive: ibrutinib 0.114 | [1] 0.026 | ralimetinib 0 | [3] -0.038 | [4] 0.073 | [5] -0.008 | [6] 0.04 | [7] -0.091 | [8] -0.065
active: [2] -0.276

CD63 (UniProt P08962)
inactive: ibrutinib -0.012 | [1] -0.063 | ralimetinib 0.078 | [2] -0.023 | [3] 0.017 | [4] 0.005 | [5] 0.049 | [6] 0 | [7] 0.039 | [8] 0.023

CELF2 isoform 3 (UniProt O95319)
UniProt O95319, sequence (O95319 whole entry, looked up): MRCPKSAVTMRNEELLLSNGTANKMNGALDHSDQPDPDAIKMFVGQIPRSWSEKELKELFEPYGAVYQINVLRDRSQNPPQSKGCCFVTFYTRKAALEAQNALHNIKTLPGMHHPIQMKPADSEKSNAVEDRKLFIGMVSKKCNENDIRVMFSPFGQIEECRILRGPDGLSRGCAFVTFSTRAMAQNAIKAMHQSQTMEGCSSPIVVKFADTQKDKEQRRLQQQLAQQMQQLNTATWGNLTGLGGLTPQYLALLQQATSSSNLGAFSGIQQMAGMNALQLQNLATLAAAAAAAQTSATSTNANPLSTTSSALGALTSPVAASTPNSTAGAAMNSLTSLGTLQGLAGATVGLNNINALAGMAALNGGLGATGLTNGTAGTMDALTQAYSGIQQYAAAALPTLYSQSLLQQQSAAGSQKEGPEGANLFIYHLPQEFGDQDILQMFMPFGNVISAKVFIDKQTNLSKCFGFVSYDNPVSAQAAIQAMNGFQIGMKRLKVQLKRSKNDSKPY
active: [6] -0.413
inactive: ibrutinib -0.016 | [1] 0.062 | ralimetinib -0.019 | [2] -0.015 | [3] 0.001 | [4] 0.025 | [5] 0.01 | [7] 0.018 | [8] 0.014

CHD5 (UniProt Q8TDI0)
UniProt Q8TDI0, sequence (Q8TDI0 whole entry, looked up): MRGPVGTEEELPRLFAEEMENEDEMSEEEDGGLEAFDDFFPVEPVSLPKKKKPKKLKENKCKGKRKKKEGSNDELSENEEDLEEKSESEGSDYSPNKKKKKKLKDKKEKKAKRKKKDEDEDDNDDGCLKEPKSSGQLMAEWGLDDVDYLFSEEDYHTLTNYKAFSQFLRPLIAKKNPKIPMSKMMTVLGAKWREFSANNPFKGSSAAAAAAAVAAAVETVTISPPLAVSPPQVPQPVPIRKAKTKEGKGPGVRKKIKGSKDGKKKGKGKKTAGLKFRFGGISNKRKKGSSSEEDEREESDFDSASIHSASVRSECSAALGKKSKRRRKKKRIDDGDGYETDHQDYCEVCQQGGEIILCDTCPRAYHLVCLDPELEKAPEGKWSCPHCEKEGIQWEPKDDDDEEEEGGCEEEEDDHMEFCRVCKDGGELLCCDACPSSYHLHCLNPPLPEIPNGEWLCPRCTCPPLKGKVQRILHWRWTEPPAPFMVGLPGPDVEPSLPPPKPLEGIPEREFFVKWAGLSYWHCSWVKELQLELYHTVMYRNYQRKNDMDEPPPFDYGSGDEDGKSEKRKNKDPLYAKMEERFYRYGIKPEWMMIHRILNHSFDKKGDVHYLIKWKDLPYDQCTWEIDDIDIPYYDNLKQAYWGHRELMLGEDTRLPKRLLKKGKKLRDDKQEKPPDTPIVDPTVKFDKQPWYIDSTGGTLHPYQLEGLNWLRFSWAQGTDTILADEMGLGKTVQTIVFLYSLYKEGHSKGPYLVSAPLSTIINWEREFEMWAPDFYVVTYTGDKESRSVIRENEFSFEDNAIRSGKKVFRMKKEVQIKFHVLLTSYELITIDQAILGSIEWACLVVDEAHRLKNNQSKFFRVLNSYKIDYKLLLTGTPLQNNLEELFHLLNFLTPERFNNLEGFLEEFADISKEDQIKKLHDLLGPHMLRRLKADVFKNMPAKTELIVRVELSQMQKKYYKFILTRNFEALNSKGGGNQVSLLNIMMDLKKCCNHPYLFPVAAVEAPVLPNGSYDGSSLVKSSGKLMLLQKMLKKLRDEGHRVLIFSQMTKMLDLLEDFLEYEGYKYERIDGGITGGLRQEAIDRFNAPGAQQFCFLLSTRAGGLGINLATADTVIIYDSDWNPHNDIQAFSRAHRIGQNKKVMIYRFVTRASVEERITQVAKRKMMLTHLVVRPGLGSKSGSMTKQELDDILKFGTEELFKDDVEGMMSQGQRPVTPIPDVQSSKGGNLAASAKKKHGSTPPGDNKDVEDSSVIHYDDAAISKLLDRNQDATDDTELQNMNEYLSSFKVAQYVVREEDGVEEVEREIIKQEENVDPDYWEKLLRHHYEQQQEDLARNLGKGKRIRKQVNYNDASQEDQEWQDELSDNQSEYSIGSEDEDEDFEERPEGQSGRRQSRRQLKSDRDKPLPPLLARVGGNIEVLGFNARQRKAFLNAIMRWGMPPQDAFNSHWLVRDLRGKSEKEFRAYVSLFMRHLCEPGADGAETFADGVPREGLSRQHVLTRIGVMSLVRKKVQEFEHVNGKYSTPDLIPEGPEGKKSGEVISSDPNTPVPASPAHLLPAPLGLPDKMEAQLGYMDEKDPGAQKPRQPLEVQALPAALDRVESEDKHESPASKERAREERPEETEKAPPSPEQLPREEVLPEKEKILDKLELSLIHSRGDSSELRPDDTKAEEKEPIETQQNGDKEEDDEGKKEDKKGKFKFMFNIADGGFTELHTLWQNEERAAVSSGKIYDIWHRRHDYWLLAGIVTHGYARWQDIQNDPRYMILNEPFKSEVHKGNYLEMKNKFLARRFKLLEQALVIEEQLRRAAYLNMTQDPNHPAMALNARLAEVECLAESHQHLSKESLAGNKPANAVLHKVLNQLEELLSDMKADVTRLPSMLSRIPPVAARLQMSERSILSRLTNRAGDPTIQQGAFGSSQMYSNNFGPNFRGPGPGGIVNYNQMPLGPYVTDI
inactive: ibrutinib -0.063 | [1] 0.015 | ralimetinib 0 | [2] 0.005 | [3] -0.011 | [4] 0.026 | [5] -0.026 | [6] -0.005 | [7] 0.029 | [8] 0.01

CASP6 (UniProt P55212)
inactive: ibrutinib -0.029 | [1] 0.034 | ralimetinib 0.074 | [2] 0.011 | [3] -0.042 | [4] -0.012 | [5] 0.005 | [6] -0.003 | [7] -0.02 | [8] -0.008

C3orf33 (UniProt Q6P1S2)
inactive: ibrutinib -0.045 | [1] -0.084 | ralimetinib 0.17 | [2] 0.012 | [3] -0.001 | [4] 0.046 | [5] -0.031 | [6] 0.117 | [7] -0.205 | [8] 0.008

BNIP1 (UniProt Q12981)
inactive: ibrutinib 0.038 | [1] 0.005 | ralimetinib 0.01 | [2] -0.011 | [3] 0.051 | [4] 0.046 | [5] 0.005 | [6] 0.002 | [7] 0.024 | [8] 0.012

AURKA (UniProt O14965)
UniProt O14965, sequence (O14965 whole entry, looked up): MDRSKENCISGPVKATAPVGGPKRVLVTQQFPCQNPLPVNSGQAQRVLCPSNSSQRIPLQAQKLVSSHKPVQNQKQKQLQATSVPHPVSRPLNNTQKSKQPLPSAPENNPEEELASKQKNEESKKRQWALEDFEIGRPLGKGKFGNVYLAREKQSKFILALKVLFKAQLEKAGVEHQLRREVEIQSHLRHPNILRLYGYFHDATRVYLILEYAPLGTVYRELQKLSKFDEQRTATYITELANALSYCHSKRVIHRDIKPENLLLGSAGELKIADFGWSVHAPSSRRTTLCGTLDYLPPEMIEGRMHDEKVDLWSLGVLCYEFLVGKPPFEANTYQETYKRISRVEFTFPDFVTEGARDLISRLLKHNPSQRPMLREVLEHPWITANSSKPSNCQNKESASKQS
inactive: ibrutinib 0.348 | [1] 0.144 | ralimetinib -0.042 | [2] 0.037 | [3] -0.051 | [4] 0.034 | [5] -0.039 | [6] -0.042 | [7] -0.005 | [8] 0.007

CAD (UniProt P27708)
inactive: ibrutinib -0.009 | [1] -0.016 | ralimetinib 0.03 | [2] -0.002 | [3] 0.005 | [4] -0.005 | [5] 0.026 | [6] 0.009 | [7] 0.009 | [8] 0.018

CCDC47 (UniProt Q96A33)
UniProt Q96A33, sequence (Q96A33 whole entry, looked up): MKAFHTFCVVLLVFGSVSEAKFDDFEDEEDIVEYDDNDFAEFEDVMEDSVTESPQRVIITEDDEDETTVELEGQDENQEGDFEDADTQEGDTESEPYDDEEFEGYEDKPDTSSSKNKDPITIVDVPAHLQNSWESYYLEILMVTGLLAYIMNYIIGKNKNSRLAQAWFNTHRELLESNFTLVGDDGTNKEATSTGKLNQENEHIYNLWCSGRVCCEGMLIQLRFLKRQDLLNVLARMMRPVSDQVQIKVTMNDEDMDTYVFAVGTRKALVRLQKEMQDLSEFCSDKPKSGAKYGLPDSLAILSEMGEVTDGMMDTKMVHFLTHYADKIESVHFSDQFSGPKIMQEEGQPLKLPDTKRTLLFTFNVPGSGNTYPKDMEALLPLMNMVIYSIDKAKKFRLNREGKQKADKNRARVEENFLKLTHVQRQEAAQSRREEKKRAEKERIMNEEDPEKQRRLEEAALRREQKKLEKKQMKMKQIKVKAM
inactive: ibrutinib 0 | [1] 0.002 | ralimetinib 0.01 | [2] -0.063 | [3] -0.042 | [4] 0.044 | [5] -0.002 | [6] 0.041 | [7] 0.045 | [8] -0.013

ATE1 isoform 2 (UniProt O95260)
UniProt O95260, sequence (O95260 whole entry, looked up): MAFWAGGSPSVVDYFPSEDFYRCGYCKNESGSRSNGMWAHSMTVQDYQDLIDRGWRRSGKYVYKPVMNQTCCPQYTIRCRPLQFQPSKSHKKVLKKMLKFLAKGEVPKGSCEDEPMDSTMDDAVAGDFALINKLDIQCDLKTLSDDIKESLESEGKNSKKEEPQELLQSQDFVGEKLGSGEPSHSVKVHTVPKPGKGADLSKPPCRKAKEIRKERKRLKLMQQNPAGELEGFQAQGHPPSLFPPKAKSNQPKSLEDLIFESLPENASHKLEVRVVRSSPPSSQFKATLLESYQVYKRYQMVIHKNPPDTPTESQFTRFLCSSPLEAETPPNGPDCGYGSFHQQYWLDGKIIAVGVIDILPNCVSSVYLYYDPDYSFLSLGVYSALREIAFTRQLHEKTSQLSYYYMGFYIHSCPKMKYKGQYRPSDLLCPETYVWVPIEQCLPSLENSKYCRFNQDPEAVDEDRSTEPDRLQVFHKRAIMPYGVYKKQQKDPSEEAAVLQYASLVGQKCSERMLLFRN
inactive: ibrutinib 0.056 | [1] 0.001 | ralimetinib -0.006 | [2] 0.063 | [3] -0.016 | [4] 0.048 | [5] -0.001 | [6] -0.04 | [7] -0.004 | [8] 0.011

CDK9 isoform 2 (UniProt P50750)
inactive: ibrutinib -0.042 | [1] 0.269 | ralimetinib 0.013 | [2] 0.026 | [3] -0.092 | [4] -0.026 | [5] -0.021 | [6] -0.032 | [7] 0.004 | [8] -0.021

CENPQ (UniProt Q7L2Z9)
UniProt Q7L2Z9, sequence (Q7L2Z9 whole entry, looked up): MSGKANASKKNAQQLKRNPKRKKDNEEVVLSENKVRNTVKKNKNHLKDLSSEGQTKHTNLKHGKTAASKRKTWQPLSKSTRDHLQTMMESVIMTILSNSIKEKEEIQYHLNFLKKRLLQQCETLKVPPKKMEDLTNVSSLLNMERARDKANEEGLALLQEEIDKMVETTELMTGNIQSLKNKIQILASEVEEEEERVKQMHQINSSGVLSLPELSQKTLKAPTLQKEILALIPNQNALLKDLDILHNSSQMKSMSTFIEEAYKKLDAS
inactive: ibrutinib 0.009 | [1] 0.162 | ralimetinib 0.029 | [2] -0.002 | [3] 0.005 | [4] 0.097 | [5] -0.153 | [6] -0.057 | [7] -0.075 | [8] 0.013

CAMK2B (UniProt Q13554)
UniProt Q13554, sequence (Q13554 whole entry, looked up): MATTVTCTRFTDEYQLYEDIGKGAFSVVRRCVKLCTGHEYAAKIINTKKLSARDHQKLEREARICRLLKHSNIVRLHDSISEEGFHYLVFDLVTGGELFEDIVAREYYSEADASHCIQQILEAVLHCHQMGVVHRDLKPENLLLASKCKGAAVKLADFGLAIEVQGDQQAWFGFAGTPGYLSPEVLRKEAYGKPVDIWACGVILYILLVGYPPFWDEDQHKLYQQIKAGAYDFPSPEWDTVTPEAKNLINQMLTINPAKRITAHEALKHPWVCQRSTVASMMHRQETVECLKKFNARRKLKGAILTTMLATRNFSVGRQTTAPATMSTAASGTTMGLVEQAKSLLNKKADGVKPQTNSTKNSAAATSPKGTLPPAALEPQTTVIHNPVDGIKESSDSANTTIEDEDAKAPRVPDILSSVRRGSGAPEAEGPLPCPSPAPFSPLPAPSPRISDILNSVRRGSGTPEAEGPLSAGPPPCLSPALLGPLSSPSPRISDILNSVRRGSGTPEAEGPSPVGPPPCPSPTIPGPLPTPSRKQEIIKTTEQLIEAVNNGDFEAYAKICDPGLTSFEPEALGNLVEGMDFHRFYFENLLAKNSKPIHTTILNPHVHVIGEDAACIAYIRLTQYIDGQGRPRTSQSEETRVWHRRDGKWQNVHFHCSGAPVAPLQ
inactive: ibrutinib 0.092 | [1] 0.023 | ralimetinib 0.028 | [2] 0.045 | [3] 0.075 | [4] -0.035 | [5] -0.018 | [6] -0.005 | [7] 0.046 | [8] -0.032

BLM (UniProt P54132)
inactive: ibrutinib 0.128 | [1] 0.026 | ralimetinib -0.015 | [2] 0.031 | [3] -0.005 | [4] -0.019 | [5] 0.03 | [6] -0.058 | [7] 0.019 | [8] 0.036

CHCHD4 isoform 2 (UniProt Q8N4Q1)
UniProt Q8N4Q1, sequence (Q8N4Q1 whole entry, looked up): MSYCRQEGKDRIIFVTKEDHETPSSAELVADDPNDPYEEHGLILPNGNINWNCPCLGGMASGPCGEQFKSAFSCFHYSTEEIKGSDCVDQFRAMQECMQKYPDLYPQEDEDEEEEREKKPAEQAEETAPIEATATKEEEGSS
inactive: ibrutinib 0.076 | [1] -0.041 | ralimetinib 0.034 | [2] -0.091 | [3] -0.015 | [4] 0.076 | [5] 0.002 | [6] 0.039 | [7] 0 | [8] 0.013

CES2 isoform 4 (UniProt O00748)
active: ibrutinib 0.431
inactive: [1] -0.048 | ralimetinib -0.031 | [2] 0.057 | [3] -0.004 | [4] 0.202 | [5] -0.128 | [6] 0.079 | [7] -0.019 | [8] -0.025

AURKAIP1 (UniProt Q9NWT8)
active: [7] -0.417
inactive: ibrutinib -0.055 | [1] -0.095 | ralimetinib -0.363 | [2] -0.222 | [3] 0.021 | [4] 0.029 | [5] -0.012 | [6] 0.135 | [8] -0.013

ATAD1 (UniProt Q8NBU5)
inactive: ibrutinib 0 | [1] 0.008 | ralimetinib 0.245 | [2] -0.059 | [3] 0.016 | [4] -0.165 | [5] -0.059 | [6] -0.003 | [7] -0.01 | [8] 0.03

CCDC186 (UniProt Q7Z3E2)
inactive: ibrutinib 0.024 | [1] -0.025 | ralimetinib -0.001 | [2] -0.056 | [3] -0.086 | [4] 0.006 | [5] 0.021 | [6] -0.016 | [7] 0 | [8] -0.023

CDC42BPA isoform 6 (UniProt Q5VT25)
inactive: ibrutinib 0.016 | [1] 0.039 | ralimetinib 0.012 | [2] -0.013 | [3] 0.03 | [4] 0.005 | [5] -0.004 | [6] 0.018 | [7] 0.034 | [8] -0.003
